{"source": "PubChem BioAssay (NCATS)", "note": "Records with an inconclusive call do not appear. Active and inactive are the calls of the source. The call rests on the fitted dose curve; in most records, active means well fitted cell-killing curve with a large enough effect; inconclusive means small, poorly fitted or top-dose-only effect; inactive means flat fitted curve, though single readings scatter.", "data": [{"test": "Quantitative highthroughput screen to assess conditional lethalithy of NOMO1 cells grown in RPMI1640 with dialyzed fetal bovine serum (RPMI+ds) (AID 1963877); further: nearly all actives have a fitted effect of over 30% in size; further: potency means the concentration at half of the fitted maximal effect", "details": "NOMO1 in RPMI+dialyzed FBS viability, ATP luminescence, 48 h; series mostly up to 45.8 µM; viability: at the top concentration", "excerpt": "Assay Provider: Jason Cantor Ph.D.\nDepartment of Biochemistry\nUniversity of Wisconsin-Madison, Madison, WI, USA\nChemical screening studies have identified drug sensitivities across hundreds of cancer cell lines but most putative therapeutics fail to translate. Discovery and development of drug candidates in models that more accurately reflect nutrient levels in human blood is a major challenge. Here we performed high-throughput screens in conventional versus Human Plasma-Like Medium (HPLM) to identify compounds that were \"missed\" when screening using the artificial culture condition. Sets of conditional anticancer compounds spanned phases of clinical development and included non-oncology drugs were assessed. […] We also traced conditional phenotypes for several chemotherapeutics to availability of HPLM-specific metabolites and confirmed others for compounds whose reported targets are encoded by nonessential genes. Our findings establish generalizable strategies for exploiting conditional lethality in HPLM to reveal therapeutic candidates and mechanisms of action in cancer cells.\nDescribed herein are the results of each viability screens against three cell lines: NOMO1 (an acute myeloid leukemia cell line); P12-Ichikawa (a T-cell acute lymphoblastic leukemia); and SEM (a B-cell ALL). Each assay was screened using 3 different cell culture media: homemade human plasma-Like medium with 10% dialyzed fetal bovine serum (HPLM+ds); RPMI1640 with 10% untreated FBS and 5mM glucose (RPMI+s); and RPMI1640 with 10% dialyzed fetal bovine serum and 5 mM glucose (RPMI+ds).\nPROTOCOL TABLE (as described by Inglese J, Shamu CE and Guy RK. 2007)\nSEQUENCE No. (e.g., 1, 2, 3, etc.); […] (e.g., Cells, Incubation, Reagent, etc.); VALUE and DESCRIPTION.\n1; Cells; 5 uL; white, solid bottom 1536-well Greiner assay plate.\n2; Compounds; 23 nL; Kalypsis pin tool (Wako USA) equipped with a 1536-well pin head to transfer to the assay plates.\n3; Incubation; 48 hours; 37C incubation.\n4; Reagent; 3 uL; CellTiter Glo (Promega).\n5; Incubation; 5 min, room temperature\n6; Detection; Luminescence, Viewlux PerkinElmer.\nNOTES (numbers refer to Sequence numbers above)\n1. Briefly, 5 ul of cell reagent was dispensed using a Multidrop Combi Dispenser. The NOMO1 and SEM cells were plated at 500 cells/well and the P12-Ichikawa line at 1000 cells/well.\n2. After seeding the cells, 23 nL of MIPE 4.1 library compounds (in DMSO) were added to each plate using a Kalypsys 1536 Pintool dispenser. Bortezomib at final concentration of […] and DMSO were added to each plate as positive and negative controls respectively. For each screen, MIPE 4.1 compounds were added over an eleven-point concentration range […] in 3-fold dilutions.\n3. Each plate was covered with a stainless steel gasketed lid to prevent evaporation and incubated for 48 hour at 37C, 95% relative humidity, and 5% CO2.\n4-5. Three microliter CellTilter-GloTM luminescent substrate mix (Promega) reagent was added to the assay plate and incubated at room temperature for 5 min.\n6. The luminescence signal was measured using a ViewLux (PerkinElmer) multiplate reader with a 2 second exposure time per plate. Data for each compound were normalized as percent viability such that measurements for DMSO and the empty well controls in each plate were defined as 100% and 0%, respectively.", "values": [{"compound": "Cc1nccn1CC1CCc2c(c3ccccc3n2C)C1=O", "note": "(stereo not given)", "viability": "101% (inactive)"}, {"compound": "CC[C@@]1(O)C(=O)OCc2c1cc1n(c2=O)Cc2cc3cc(O)ccc3nc2-1", "Potency": "0.148 µM (active)"}, {"compound": "O=c1c2ccccc2nc2n1CCc1c-2[nH]c2ccccc12", "viability": "91.4% (inactive)"}, {"compound": "CCOCC(O)COc1ccc(NC(=O)CC[S+](C)C)cc1", "note": "(stereo not given)", "viability": "98.6% (inactive)"}, {"compound": "CC(=O)[C@H]1CC[C@H]2[C@@H]3CCC4=CC(=O)CC[C@]4(C)[C@H]3CC[C@]12C", "viability": "110% (inactive)"}, {"compound": "N[C@@H](C(=O)N[C@@H]1C(=O)N2C(C(=O)O)=C(Cl)CS[C@H]12)c1ccccc1", "viability": "102% (inactive)"}, {"compound": "Nc1ccn(C[C@@H](CO)OCP(=O)(O)O)c(=O)n1", "viability": "112% [at 23.2 µM] (inactive)"}, {"compound": "COc1nc(N)nc2c1ncn2[C@@H]1O[C@H](CO)[C@@H](O)[C@@H]1O", "viability": "96.6% (inactive)"}, {"compound": "O=c1cc(CN2CCOCC2)occ1OCCCCCSc1ccnc2cc(C(F)(F)F)ccc12", "viability": "84.7% (inactive)"}, {"compound": "CC1(C)CNc2cc(NC(=O)c3cccnc3NCc3ccncc3)ccc21", "viability": "109% (inactive)"}, {"compound": "Cc1cccc(-c2[nH]c(C(C)(C)C)nc2-c2ccc3c(c2)OCO3)n1", "Potency": "9.35 µM (active)"}, {"compound": "C[C@H](NC(=O)c1sccc1OCc1ccc(Cl)cc1)c1ccccc1", "viability": "105% (inactive)"}, {"compound": "C1CCC(C(CC2CCCCN2)C2CCCCC2)CC1", "note": "(stereo not given)", "Potency": "23.5 µM (active)"}, {"compound": "Nc1cccc(S(=O)(=O)N2CCCN(S(=O)(=O)c3ccc4c(c3)OCCO4)CC2)c1", "viability": "88.8% (inactive)"}, {"compound": "O=C1c2c(O)cc(O)cc2OC(c2ccc(O)c(O)c2)C1O", "note": "(stereo not given)", "viability": "112% (inactive)"}, {"compound": "Nc1nc(=O)n([C@H]2CSC(CO)O2)cc1F", "note": "(stereo not given in full)", "viability": "97.1% (inactive)"}, {"compound": "COc1ccc2c(Oc3ccc(NC(=O)c4c(C)n(CC(C)(C)O)n(-c5ccccc5)c4=O)nc3)ccnc2c1", "viability": "74.3% (inactive)"}, {"compound": "CCC(C)(Oc1ccc(C2(c3ccc(OC(C)(CC)C(=O)O)cc3)CCCCC2)cc1)C(=O)O", "note": "(stereo not given)", "viability": "108% (inactive)"}, {"compound": "COc1cc(Cl)cn2c(-c3cccc(NC4CNC4)n3)cnc12", "viability": "87.5% (inactive)"}, {"compound": "O=C(O)c1ccc(O)c2ncc(N3CCOCC3)cc12", "viability": "87.7% (inactive)"}, {"compound": "Cc1nc2n(c(=O)c1CCN1CCC(c3noc4cc(F)ccc34)CC1)CCCC2", "viability": "88.4% (inactive)"}, {"compound": "COc1ccc2cc(-c3nc(-c4ccc(S(C)=O)cc4)[nH]c3-c3ccncc3)ccc2c1", "note": "(stereo not given)", "viability": "102% (inactive)"}, {"compound": "O=C(O)c1cccnc1Nc1cccc(C(F)(F)F)c1", "viability": "93.1% (inactive)"}, {"compound": "COC(=O)C1C2CC3c4[nH]c5cc(OC)ccc5c4CCN3CC2CC(OC(=O)c2cc(OC)c(OC)c(OC)c2)C1OC", "note": "(stereo not given)", "viability": "88.5% (inactive)"}, {"compound": "O=C(Nc1ccc(F)c(C(F)(F)F)c1)Nc1nnc(-c2ccncc2)s1", "viability": "94.3% (inactive)"}, {"compound": "OC[C@H](Cc1ccccc1)Nc1nc(Oc2ccc3c(c2)CCC3)nc2c1ncn2Cc1ccc(-c2ccccc2)cc1", "viability": "95.9% (inactive)"}, {"compound": "Nc1ccn([C@@H]2O[C@H](CO)[C@@H](O)C2O)c(=O)n1", "note": "(stereo not given in full)", "viability": "82.5% (inactive)"}, {"compound": "Cc1cccc(-c2[nH]ncc2-c2ccc3ncccc3n2)n1", "Potency": "18.7 µM (active)"}, {"compound": "CC1(C)S[C@H]2[C@H](NC(=O)[C@@H](N)c3ccc(O)cc3)C(=O)N2[C@@H]1C(=O)O", "Potency": "9.35 µM (active)"}, {"compound": "O=C1NC(=O)C(=Cc2ccc(-c3ccc(F)cc3O)o2)S1", "Potency": "10.5 µM (active)"}, {"compound": "Cc1nc(C(=O)NCC(=O)O)c(O)c2ccc(Oc3ccccc3)cc12", "viability": "115% (inactive)"}, {"compound": "Cc1ccc(C(=O)c2cc(O)c(O)c([N+](=O)[O-])c2)cc1", "viability": "101% (inactive)"}, {"compound": "O=C1CCc2ccc(OCCCCN3CCN(c4cccc(Cl)c4Cl)CC3)cc2N1", "viability": "91.9% (inactive)"}, {"compound": "O=C(Nc1ccccc1)Nc1ccc(-c2ccc(C(=O)[C@H]3CCC[C@H]3C(=O)O)cc2)cc1", "Potency": "6.62 µM (active)"}, {"compound": "CC1=CC(=O)c2ccccc2C1=O", "viability": "102% (inactive)"}, {"compound": "CC1(C)NC(=O)N(c2ccc([N+](=O)[O-])c(C(F)(F)F)c2)C1=O", "viability": "104% (inactive)"}, {"compound": "COc1ccc([C@@H]2CC(=O)c3c(O)cc(O[C@@H]4O[C@H](CO[C@@H]5O[C@@H](C)[C@H](O)[C@@H](O)[C@@H]5O)[C@@H](O)[C@H](O)[C@@H]4O)cc3O2)cc1O", "Potency": "inactive"}, {"compound": "NS(=O)(=O)c1cc2c(cc1Cl)NC=NS2(=O)=O", "viability": "96.3% (inactive)"}, {"compound": "CC(C)c1ccc2c(c1)c(SC(C)(C)C)c(CC(C)(C)C(=O)O)n2Cc1ccc(Cl)cc1", "viability": "97.9% (inactive)"}, {"compound": "Cc1[nH]nc2ccc(-c3cncc(OC[C@@H](N)Cc4ccccc4)c3)cc12", "Potency": "2.35 µM (active)"}]}]}
